The source of these data is PubChem BioAssay (NCATS).

Inconclusive results are not listed. Unmarked numbers belong to inactive results. Activity calls are given as the source filed them. Calls come from the whole dose curve; as a rule, active = well fitted inhibition curve with a large enough effect; inconclusive = small, poorly fitted or top-dose-only effect; inactive = flat fitted curve, though single readings scatter.
Potency is the fitted concentration of half-maximal effect.

The first assay relates to DIV30. Briefly: qHTS profiling for inhibitors of Plasmodium falciparum proliferation (AID 504749).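 For activity, negative = inhibition: 0% = DMSO vehicle and full inhibition = artemisinin control.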 Note: nearly all actives have a fitted effect of over 60% in size. The settings on record: P. falciparum in erythrocytes, SYBR Green DNA, 72 h; series mostly up to 28.7 µM; activity, negative = inhibition: at the top concentration. The method, boiled down:
(§1)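 P. falciparum-infected erythrocytes (0.3% parasitemia, 2.5% hematocrit) incubated with compound 72 h at 37 C, 5% CO2. Parasite DNA detected by SYBR Green after lysis, overnight at room temperature; normalised to 0.29 uM artemisinin and DMSO.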
For orientation: qHTS replaces the single test concentration by a dilution series.
Take `CN1C(C(=O)Nc2ccccn2)C(=O)c2sc(Cl)cc2S1(=O)=O` (stereo not drawn): the “activity, negative = inhibition” value was -18.2%.

For `CC(CC=O)CCCC(C)(C)O` (stereo not drawn), the “activity, negative = inhibition” value was -7.09%.

Consider `O=S(=O)(O)CC(S)CS` (stereo not drawn), for which the “activity, negative = inhibition” value is -0.0739%.

As for `CO/N=C(\C(=O)N[C@@H]1C(=O)N2C(C(=O)[O-])=C(C[n+]3cccc4c3CCC4)CS[C@H]12)c1csc(N)n1`, the “activity, negative = inhibition” value was -19.4%.

As for `NCCO/C=C/[C@H](N)C(=O)O`, the “activity, negative = inhibition” value was 1.69%.

Consider `CCCCCCCCCCCC(=O)N(CCO)CCO`, for which the “activity, negative = inhibition” value was 2.97%.

Turning to `CC(C)(COP(=O)(O)OP(=O)(O)OC[C@H]1O[C@@H](n2cnc3c(N)ncnc32)[C@H](O)[C@@H]1OP(=O)(O)O)C(O)C(=O)NCCC(=O)NCCS` (stereo partly drawn), the “activity, negative = inhibition” value is -7.66%.

Take `O=P(O)(O)CP(=O)(O)O`: the “activity, negative = inhibition” value is -1.3%.

As to `CC(C)(Oc1ccc(C2CCCc3ccccc32)cc1)C(=O)O` (stereo not drawn), the “activity, negative = inhibition” value was -0.123%.

Regarding `CC(C)(CO)[C@@H](O)C(=O)NCCC(=O)NCCSSCCNC(=O)CCNC(=O)[C@H](O)C(C)(C)CO`, the “activity, negative = inhibition” value is -4.58%.

For the compound `CCCOC(=O)c1ccccc1O`, the “activity, negative = inhibition” value is -4.54%.

With `C[Si](C)(C)O[Si](C)(C)C`, the “activity, negative = inhibition” value was -0.821%.

`CC1C(=O)CC2C3(C)CCC2(C(C)C(=O)O)C(=O)C13` (stereo not drawn): the “activity, negative = inhibition” value was -3.21%.

As to `C/C=C/C=C/C(=O)O`, the “activity, negative = inhibition” value was 11%.

`O=C(O)CCC/C=C\C[C@@H]1[C@@H](/C=C/[C@@H](O)COc2cccc(C(F)(F)F)c2)[C@H](O)C[C@@H]1O`: the “activity, negative = inhibition” value was 1.94%.

On to `O=C(O)[C@H]1CN(C/C=C/P(=O)(O)O)CCN1`, for which the “activity, negative = inhibition” value was -3.41%.

In the case of `O=C(O)[C@H]1C(=CCO)O[C@H]2CC(=O)N12`, the “activity, negative = inhibition” value was 0.0304%.

With `CCCC(=O)O`, the “activity, negative = inhibition” value was -0.223%.

For `OC[C@H]1O[C@@H]2O[C@H]3[C@H](O)[C@@H](O)[C@@H](O[C@H]4[C@H](O)[C@@H](O)[C@@H](O[C@H]5[C@H](O)[C@@H](O)[C@@H](O[C@H]6[C@H](O)[C@@H](O)[C@@H](O[C@H]7[C@H](O)[C@@H](O)[C@@H](O[C@H]1[C@H](O)[C@H]2O)O[C@@H]7CO)O[C@@H]6CO)O[C@@H]5CO)O[C@@H]4CO)O[C@@H]3CO`, the “activity, negative = inhibition” value was -0.663%.

Regarding `Cc1c(Cl)cccc1Nc1ncccc1C(=O)O`, the “activity, negative = inhibition” value is -6.01%.

As for `CCc1ncnc2cc(OC)c(OC)cc12`, the “activity, negative = inhibition” value is -3.2%.

As for `CC/C(=C(/CC)c1ccc(OP(=O)(O)O)cc1)c1ccc(OP(=O)(O)O)cc1`, the “activity, negative = inhibition” value was -1.88%.

In the case of `Cc1cccc(Nc2ncccc2C(=O)O)c1C`, the “activity, negative = inhibition” value was 3.21%.

As to `CC1=CC(=C(c2ccc(N)cc2)c2ccc(N)cc2)C=CC1=N`, the Potency is 5.36 µM (active).

Regarding `ClC(Cl)Cl`, the “activity, negative = inhibition” value is 0.289%.

Turning to `O=C(O)COc1ccc(CCNS(=O)(=O)c2ccccc2)s1`, the “activity, negative = inhibition” value was -1.02%.

With `C=Cc1ccc(S(=O)(=O)O)cc1`, the “activity, negative = inhibition” value was 2.58%.

As to `CCCCO`, the “activity, negative = inhibition” value is -7.04%.

Regarding `CC(C)(C)c1ccc2c(S(=O)(=O)O)c(C(C)(C)C)ccc2c1`, the “activity, negative = inhibition” value was 6.04%.

Take `CNC(=O)OCc1cccc(COC(=O)NC)n1`: the “activity, negative = inhibition” value is -2.83%.

Regarding `O=C(NCCNCC(O)COc1ccc(O)cc1)N1CCOCC1` (stereo not drawn), the “activity, negative = inhibition” value was -13.6%.

As for `C=CC(C)(O)CC/C=C(\C)CCC=C(C)C` (stereo not drawn), the “activity, negative = inhibition” value was -6.11%.

Consider `CO[C@H]1C[C@@H]2CC[C@@H](C)[C@@](O)(O2)C(=O)C(=O)N2CCCC[C@H]2C(=O)O[C@H]([C@H](C)C[C@@H]2CC[C@@H](OC(=O)C(C)(CO)CO)[C@H](OC)C2)CC(=O)[C@H](C)/C=C(\C)[C@@H](O)[C@@H](OC)C(=O)[C@H](C)C[C@H](C)/C=C/C=C/C=C/1C`, for which the “activity, negative = inhibition” value is -1.23%.

As for `CNC(=O)c1c(I)c(C(=O)NCC(=O)Nc2c(I)c(C(=O)O)c(I)c(C(=O)NCCO)c2I)c(I)c(N(C)C(C)=O)c1I`, the “activity, negative = inhibition” value is -1.93%.

As to `O=C(NNCS(=O)(=O)O)c1ccncc1`, the “activity, negative = inhibition” value is -4.09%.

As for `COc1cc2c(cc1OC)[C@@H](Cc1cc(OC)c(OC)c(OC)c1)[N+](C)(CCCOC(=O)CC/C=C/CCC(=O)OCCC[N+]1(C)CCc3cc(OC)c(OC)cc3[C@H]1Cc1cc(OC)c(OC)c(OC)c1)CC2` (stereo partly drawn), the “activity, negative = inhibition” value is 2.96%.

For the compound `CCCCCCCCCCCCCCCCCC[N+](C)(C)CCC[Si](OC)(OC)OC`, the “activity, negative = inhibition” value is -1.27%.

As to `Nc1ncnc2c1ncn2CCOCP(=O)(O)O`, the “activity, negative = inhibition” value is -4.53%.

For `CC1=C(/C=C/C(C)=C/C=C/C(C)=C/C(=O)Oc2c(C)c(C)c3c(c2C)CC[C@@](C)(CCC[C@H](C)CCC[C@H](C)CCCC(C)C)O3)C(C)(C)CCC1`, the “activity, negative = inhibition” value is -3.49%.

The subject of a further assay is Dd2. Described as above. Conditions: P. falciparum in erythrocytes, SYBR Green DNA, 72 h; series mostly up to 28.7 µM; activity, negative = inhibition: at the top concentration. The method, boiled down: as §1
Turning to `CN1C(C(=O)Nc2ccccn2)C(=O)c2sc(Cl)cc2S1(=O)=O` (stereo not drawn), the “activity, negative = inhibition” value was -6.83%.

As for `CC(CC=O)CCCC(C)(C)O` (stereo not drawn), the “activity, negative = inhibition” value was -10.4%.

Take `O=S(=O)(O)CC(S)CS` (stereo not drawn): the “activity, negative = inhibition” value is -2.84%.

As for `CO/N=C(\C(=O)N[C@@H]1C(=O)N2C(C(=O)[O-])=C(C[n+]3cccc4c3CCC4)CS[C@H]12)c1csc(N)n1`, the “activity, negative = inhibition” value is -5.19%.

In the case of `NCCO/C=C/[C@H](N)C(=O)O`, the “activity, negative = inhibition” value was 7.05%.

As to `CCCCCCCCCCCC(=O)N(CCO)CCO`, the “activity, negative = inhibition” value is -7.6%.

For `CC(C)(COP(=O)(O)OP(=O)(O)OC[C@H]1O[C@@H](n2cnc3c(N)ncnc32)[C@H](O)[C@@H]1OP(=O)(O)O)C(O)C(=O)NCCC(=O)NCCS` (stereo partly drawn), the “activity, negative = inhibition” value is -6.85%.

Consider `O=P(O)(O)CP(=O)(O)O`, for which the “activity, negative = inhibition” value is -3.55%.

For the compound `CC(C)(Oc1ccc(C2CCCc3ccccc32)cc1)C(=O)O` (stereo not drawn), the “activity, negative = inhibition” value is -0.139%.

`CC(C)(CO)[C@@H](O)C(=O)NCCC(=O)NCCSSCCNC(=O)CCNC(=O)[C@H](O)C(C)(C)CO`: the “activity, negative = inhibition” value was -1.96%.

On to `CCCOC(=O)c1ccccc1O`, for which the “activity, negative = inhibition” value is -14.5%.

For the compound `C[Si](C)(C)O[Si](C)(C)C`, the “activity, negative = inhibition” value was 1.83%.

In the case of `CC1C(=O)CC2C3(C)CCC2(C(C)C(=O)O)C(=O)C13` (stereo not drawn), the “activity, negative = inhibition” value was -5.9%.

As to `C/C=C/C=C/C(=O)O`, the “activity, negative = inhibition” value was -3.06%.

On to `O=C(O)CCC/C=C\C[C@@H]1[C@@H](/C=C/[C@@H](O)COc2cccc(C(F)(F)F)c2)[C@H](O)C[C@@H]1O`, for which the “activity, negative = inhibition” value was -0.95%.

As for `O=C(O)[C@H]1CN(C/C=C/P(=O)(O)O)CCN1`, the “activity, negative = inhibition” value is -5.72%.

Regarding `O=C(O)[C@H]1C(=CCO)O[C@H]2CC(=O)N12`, the “activity, negative = inhibition” value is 7.44%.

On to `CCCC(=O)O`, for which the “activity, negative = inhibition” value is 0.696%.

With `OC[C@H]1O[C@@H]2O[C@H]3[C@H](O)[C@@H](O)[C@@H](O[C@H]4[C@H](O)[C@@H](O)[C@@H](O[C@H]5[C@H](O)[C@@H](O)[C@@H](O[C@H]6[C@H](O)[C@@H](O)[C@@H](O[C@H]7[C@H](O)[C@@H](O)[C@@H](O[C@H]1[C@H](O)[C@H]2O)O[C@@H]7CO)O[C@@H]6CO)O[C@@H]5CO)O[C@@H]4CO)O[C@@H]3CO`, the “activity, negative = inhibition” value was 11.5%.

As to `Cc1c(Cl)cccc1Nc1ncccc1C(=O)O`, the “activity, negative = inhibition” value is -8.86%.

For `CCc1ncnc2cc(OC)c(OC)cc12`, the “activity, negative = inhibition” value was -6.39%.

`CC/C(=C(/CC)c1ccc(OP(=O)(O)O)cc1)c1ccc(OP(=O)(O)O)cc1`: the “activity, negative = inhibition” value was 0.296%.

Consider `Cc1cccc(Nc2ncccc2C(=O)O)c1C`, for which the “activity, negative = inhibition” value is 3.54%.

As for `CC1=CC(=C(c2ccc(N)cc2)c2ccc(N)cc2)C=CC1=N`, the Potency is 2.82 µM (active).

For the compound `ClC(Cl)Cl`, the “activity, negative = inhibition” value is 13.4%.

As for `O=C(O)COc1ccc(CCNS(=O)(=O)c2ccccc2)s1`, the “activity, negative = inhibition” value was -7.23%.

`C=Cc1ccc(S(=O)(=O)O)cc1`: the “activity, negative = inhibition” value was -0.786%.

Regarding `CCCCO`, the “activity, negative = inhibition” value was 5.65%.

Consider `CC(C)(C)c1ccc2c(S(=O)(=O)O)c(C(C)(C)C)ccc2c1`, for which the “activity, negative = inhibition” value was -3.64%.

On to `CNC(=O)OCc1cccc(COC(=O)NC)n1`, for which the “activity, negative = inhibition” value is -6.88%.

As to `O=C(NCCNCC(O)COc1ccc(O)cc1)N1CCOCC1` (stereo not drawn), the “activity, negative = inhibition” value is -12.1%.

For the compound `C=CC(C)(O)CC/C=C(\C)CCC=C(C)C` (stereo not drawn), the “activity, negative = inhibition” value was -14.6%.

With `CO[C@H]1C[C@@H]2CC[C@@H](C)[C@@](O)(O2)C(=O)C(=O)N2CCCC[C@H]2C(=O)O[C@H]([C@H](C)C[C@@H]2CC[C@@H](OC(=O)C(C)(CO)CO)[C@H](OC)C2)CC(=O)[C@H](C)/C=C(\C)[C@@H](O)[C@@H](OC)C(=O)[C@H](C)C[C@H](C)/C=C/C=C/C=C/1C`, the “activity, negative = inhibition” value was -6.01%.

As for `CNC(=O)c1c(I)c(C(=O)NCC(=O)Nc2c(I)c(C(=O)O)c(I)c(C(=O)NCCO)c2I)c(I)c(N(C)C(C)=O)c1I`, the “activity, negative = inhibition” value was -4.5%.

As for `O=C(NNCS(=O)(=O)O)c1ccncc1`, the “activity, negative = inhibition” value is 9.62%.

Regarding `COc1cc2c(cc1OC)[C@@H](Cc1cc(OC)c(OC)c(OC)c1)[N+](C)(CCCOC(=O)CC/C=C/CCC(=O)OCCC[N+]1(C)CCc3cc(OC)c(OC)cc3[C@H]1Cc1cc(OC)c(OC)c(OC)c1)CC2` (stereo partly drawn), the “activity, negative = inhibition” value was -17.8%.

For the compound `CCCCCCCCCCCCCCCCCC[N+](C)(C)CCC[Si](OC)(OC)OC`, the “activity, negative = inhibition” value was 2.83%.

Regarding `Nc1ncnc2c1ncn2CCOCP(=O)(O)O`, the “activity, negative = inhibition” value was -2.25%.

As for `CC1=C(/C=C/C(C)=C/C=C/C(C)=C/C(=O)Oc2c(C)c(C)c3c(c2C)CC[C@@](C)(CCC[C@H](C)CCC[C@H](C)CCCC(C)C)O3)C(C)(C)CCC1`, the “activity, negative = inhibition” value was -3.35%.
